From PubChem BioAssay (NCATS)
Results filed as inconclusive are left out. Active and inactive are the calls of the source. Calls come from the whole dose curve; as a rule, active = well fitted cell-killing curve with a large enough effect; inconclusive = small, poorly fitted or top-dose-only effect, or effect the other way; inactive = flat fitted curve, though single readings scatter.

How the values were obtained:
Test in all cases: Primary qHTS to identify gynecologic anti-cancer compounds using libraries of approved drugs and bioactive compounds (AID 1345084); note: nearly all actives have a fitted effect of over 55% in size
Conditions in all cases: Gynecologic cancer cell panel viability, ATPlite luminescence, 48 h; series mostly up to 57.5 µM
JEG-3 = tested on: JEG-3
In short: (§1)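 Cells, 1,000 per well, plated 16 h, then exposed 48 h at 37 C to compounds. Viability by ATPlite luminescence after 15 min at room temperature.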

OV90 = tested on: OV90
In short: as §1

PA-1 = tested on: PA-1
In short: as §1

SKOV3 = tested on: SKOV3
In short: as §1

Tov-21-G = tested on: Tov-21-G
In short: as §1

Tov112D = tested on: Tov112D
In short: as §1
% is set by controls: 0 for no effect and ±100 for the full control effect.

OCC1=CC[C@@H]2C=CO[C@@H](O[C@@H]3O[C@H](CO)[C@@H](O)[C@H](O)[C@H]3O)[C@H]12
inactive: Potency (JEG-3) | Potency (OV90) | Potency (PA-1) | Potency (SKOV3) | Potency (Tov-21-G) | Potency (Tov112D)

CC1=CC(=O)CC(C)(C)C1(O)CCC(C)O (centres undefined)
inactive: Potency (JEG-3) | Potency (OV90) | Potency (PA-1) | Potency (SKOV3) | Potency (Tov-21-G) | Potency (Tov112D)

CC(=O)N(O)CCCCCN1C(=O)CCC1=O
inactive: Potency (JEG-3) | Potency (OV90) | Potency (PA-1) | Potency (SKOV3) | Potency (Tov-21-G) | Potency (Tov112D)

C[C@@H]1CC[C@]2(C)C(C[C@@H](O)[C@H](O)[C@]23CO3)[C@@]1(C)CCc1ccoc1 (some centres undefined)
inactive: Potency (JEG-3) | Potency (OV90) | Potency (PA-1) | Potency (SKOV3) | Potency (Tov-21-G) | Potency (Tov112D)

C=C1CCC2C(OC(=O)C2(O)COC(C)=O)C2C(=C)C(O)CC12 (centres undefined)
inactive: Potency (JEG-3) | Potency (OV90) | Potency (PA-1) | Potency (SKOV3) | Potency (Tov-21-G) | Potency (Tov112D)

CC(C)(C)NCc1cc(Nc2ccnc3cc(Cl)ccc23)c2c(c1O)CCCC2
inactive: activity change, negative = cytotoxicity (JEG-3) 2.67% [at 0.462 µM] | activity change, negative = cytotoxicity (OV90) 12.6% [at 0.462 µM] | activity change, negative = cytotoxicity (PA-1) 0.938% [at 0.462 µM] | activity change, negative = cytotoxicity (SKOV3) 4.41% [at 0.462 µM] | activity change, negative = cytotoxicity (Tov-21-G) 8.34% [at 0.462 µM] | activity change, negative = cytotoxicity (Tov112D) 20.2% [at 0.462 µM]

CCn1nnnc1NCc1ccc(C(C)C)cc1
inactive: Potency (JEG-3) | Potency (OV90) | Potency (PA-1) | Potency (SKOV3) | Potency (Tov-21-G) | Potency (Tov112D)

COc1cc2c(cc1O)C1(Cc3ccc4c(c3C1=O)OCO4)N(C)CC2 (centres undefined)
inactive: Potency (JEG-3) | Potency (OV90) | Potency (PA-1) | Potency (SKOV3) | Potency (Tov-21-G) | Potency (Tov112D)

O=C(/C=C/c1ccc(O)cc1)OC[C@H]1O[C@@H](OC(=O)/C=C/c2ccccc2)[C@H](O)[C@@H](O)[C@@H]1O
inactive: Potency (JEG-3) | Potency (OV90) | Potency (PA-1) | Potency (SKOV3) | Potency (Tov-21-G) | Potency (Tov112D)

C=CC(C)(O)CC/C=C(\C)C(=O)OC1CC2(C(=O)O)CCC3(C)C(=CCC4C5(C)CCC(OC6OC(COC7OCC(O)C(O)C7O)C(O)C(OC7OCC(O)C(O)C7O)C6OC6OC(CO)C(O)C(O)C6OC6OCC(O)C(O)C6O)C(C)(C)C5CCC43C)C2CC1(C)C (centres undefined)
inactive: activity change, negative = cytotoxicity (JEG-3) -1.3% [at 6.55 µM] | activity change, negative = cytotoxicity (OV90) 0.467% [at 6.55 µM] | activity change, negative = cytotoxicity (PA-1) 9.33% [at 6.55 µM] | activity change, negative = cytotoxicity (SKOV3) -0.175% [at 6.55 µM] | activity change, negative = cytotoxicity (Tov-21-G) 1.97% [at 6.55 µM] | activity change, negative = cytotoxicity (Tov112D) 4.31% [at 6.55 µM]

CC(=O)c1c(C)cc(O)cc1O[C@@H]1O[C@H](CO)[C@@H](O)[C@H](O)[C@H]1O
inactive: Potency (JEG-3) | Potency (OV90) | Potency (PA-1) | Potency (SKOV3) | Potency (Tov-21-G) | Potency (Tov112D)

CC(=O)O[C@H](C[C@@H](C)[C@H]1C(=O)[C@H](O)[C@@]2(C)[C@@H]3CCC4C(C)(C)[C@@H](O[C@@H]5OC[C@H](O)[C@H](O)[C@H]5O)CC[C@@]45C[C@@]35CC[C@]12C)[C@@H]1OC1(C)C (some centres undefined)
inactive: Potency (JEG-3) | Potency (OV90) | Potency (PA-1) | Potency (SKOV3) | Potency (Tov-21-G) | Potency (Tov112D)

O=C(O[C@H]1[C@@H]2C[C@@H]3OC[C@@](O)([C@H]2[C@H](O[C@@H]2O[C@H](CO)[C@@H](O)[C@H](O)[C@H]2O)O3)[C@@H]1O)c1ccccc1
inactive: Potency (JEG-3) | Potency (OV90) | Potency (PA-1) | Potency (SKOV3) | Potency (Tov-21-G) | Potency (Tov112D)

Cc1c(-c2ccnn2C)cc(C(=O)NCc2ccc(S(C)(=O)=O)cn2)c(=O)n1-c1cccc(C(F)(F)F)c1
inactive: Potency (JEG-3) | Potency (OV90) | Potency (PA-1) | Potency (SKOV3) | Potency (Tov-21-G) | Potency (Tov112D)

CCCn1cnc2c(NCc3ccccc3)nc(N[C@H](CC)CO)nc21
inactive: Potency (JEG-3) | Potency (OV90) | Potency (PA-1) | Potency (SKOV3) | Potency (Tov-21-G) | Potency (Tov112D)

COC1CC(=O)CCC(C)OC(=O)CC1O (centres undefined)
inactive: Potency (JEG-3) | Potency (OV90) | Potency (PA-1) | Potency (SKOV3) | Potency (Tov-21-G) | Potency (Tov112D)

O=c1c2ccccc2nc2n1CCC2O (centres undefined)
inactive: Potency (JEG-3) | Potency (OV90) | Potency (PA-1) | Potency (SKOV3) | Potency (Tov-21-G) | Potency (Tov112D)

CC(C)CC(=O)O[C@@H]1OC=C(CO[C@@H]2O[C@H](CO[C@@H]3O[C@H](CO)[C@@H](O)[C@H](O)[C@H]3O)[C@@H](O)[C@H](O)[C@H]2O)[C@H]2C[C@H](O)[C@@H](CO)[C@@H]12
inactive: Potency (JEG-3) | Potency (OV90) | Potency (PA-1) | Potency (SKOV3) | Potency (Tov-21-G) | Potency (Tov112D)

C=CC(C)(O)CC/C=C(/C)C(=O)OC1C(OC2OCC(OC3OC(CO)C(O)C(O)C3O)C(OC3OCC(O)C(OC4OC(C)C(O)C(O)C4O)C3O)C2O)COC(OC(=O)C23CCC(C)(C)CC2C2=CCC4C5(C)CCC(OC6OC(CO)C(OC7OC(CO)C(O)C(OC8OCC(O)C(O)C8O)C7O)C(O)C6O)C(C)(C)C5CCC4(C)C2(C)CC3O)C1O (centres undefined)
inactive: activity change, negative = cytotoxicity (JEG-3) -0.642% [at 6.55 µM] | activity change, negative = cytotoxicity (OV90) -1.5% [at 6.55 µM] | activity change, negative = cytotoxicity (PA-1) 6.35% [at 6.55 µM] | activity change, negative = cytotoxicity (SKOV3) 24.3% [at 6.55 µM] | activity change, negative = cytotoxicity (Tov-21-G) 1.46% [at 6.55 µM] | activity change, negative = cytotoxicity (Tov112D) 0.487% [at 6.55 µM]

CC(=O)N1c2ccccc2C2(O)CC3C(=O)NC(CC(C)C)C(=O)N3C12 (centres undefined)
inactive: Potency (JEG-3) | Potency (OV90) | Potency (PA-1) | Potency (SKOV3) | Potency (Tov-21-G) | Potency (Tov112D)

C[C@@H]1O[C@@H](O[C@H]2[C@H](OC(=O)[C@]34CCC(C)(C)C[C@H]3C3=CCC5[C@@]6(C)CC[C@H](O[C@@H]7O[C@H](CO[C@@H]8OC[C@H](O)[C@H](O)[C@H]8O)[C@@H](O)[C@H](O)[C@H]7O)C(C)(C)C6CC[C@@]5(C)[C@]3(C)C[C@H]4O)OC[C@@H](O)[C@@H]2O)[C@H](O)[C@H](O)[C@H]1O[C@@H]1OC[C@H](O)[C@H](O[C@@H]2OC[C@@H](O)[C@H](O)[C@H]2O)[C@H]1O (some centres undefined)
inactive: activity change, negative = cytotoxicity (JEG-3) -1.75% [at 6.55 µM] | activity change, negative = cytotoxicity (OV90) -10.8% [at 6.55 µM] | activity change, negative = cytotoxicity (PA-1) 1.4% [at 6.55 µM] | activity change, negative = cytotoxicity (SKOV3) 14.1% [at 6.55 µM] | activity change, negative = cytotoxicity (Tov-21-G) -9.88% [at 6.55 µM] | activity change, negative = cytotoxicity (Tov112D) 9.32% [at 6.55 µM]

C=C1C(=O)OC2CC(C)=C(C(C)CCCO[C@@H]3O[C@H](CO)[C@@H](O)[C@H](O)[C@H]3O)C(O)C12 (some centres undefined)
inactive: Potency (JEG-3) | Potency (OV90) | Potency (PA-1) | Potency (SKOV3) | Potency (Tov-21-G) | Potency (Tov112D)

C[C@@H]1O[C@@H](O[C@H]2[C@H](O[C@H]3CC[C@@]4(C)C(CC[C@]5(C)C4CC=C4[C@@H]6CC(C)(C)CC[C@]6(C(=O)O)CC[C@]45C)[C@]3(C)CO)OC[C@H](O)[C@@H]2O)[C@H](O)[C@H](O[C@@H]2OC[C@@H](O)[C@H](O)[C@H]2O)[C@H]1O (some centres undefined)
inactive: activity change, negative = cytotoxicity (JEG-3) -2.58% [at 11.6 µM] | activity change, negative = cytotoxicity (OV90) -5.88% [at 11.6 µM] | activity change, negative = cytotoxicity (PA-1) -2.5% [at 11.6 µM] | activity change, negative = cytotoxicity (SKOV3) -0.901% [at 11.6 µM] | activity change, negative = cytotoxicity (Tov-21-G) -4.57% [at 11.6 µM] | activity change, negative = cytotoxicity (Tov112D) 4.64% [at 11.6 µM]

CC1C(=O)CC2C3C(O)CC(C(=O)O)C12CC3(C)C (centres undefined)
inactive: Potency (JEG-3) | Potency (OV90) | Potency (PA-1) | Potency (SKOV3) | Potency (Tov-21-G) | Potency (Tov112D)

COc1cc2c(cc1O)C1(OC)Cc3ccc4c(c3C1N(C)CC2)OCO4 (centres undefined)
inactive: Potency (JEG-3) | Potency (OV90) | Potency (PA-1) | Potency (SKOV3) | Potency (Tov-21-G) | Potency (Tov112D)

Cc1c(CN(C)C(=O)/C=C/c2cnc3c(c2)CCC(=O)N3)oc2ccccc12
inactive: Potency (JEG-3) | Potency (OV90) | Potency (PA-1) | Potency (SKOV3) | Potency (Tov-21-G) | Potency (Tov112D)

COc1c(C(CC(C)C)OC(C)=O)ccc(Oc2c(O)cc(C)cc2/C=C/C(C)=O)c1C(=O)O (centres undefined)
inactive: Potency (JEG-3) | Potency (OV90) | Potency (PA-1) | Potency (SKOV3) | Potency (Tov-21-G) | Potency (Tov112D)

C=CC1C(O[C@@H]2O[C@H](CO)[C@@H](O)[C@H](O)[C@H]2O)OC=C(C(=O)OC)C1CC(=O)O (some centres undefined)
inactive: Potency (JEG-3) | Potency (OV90) | Potency (PA-1) | Potency (SKOV3) | Potency (Tov-21-G) | Potency (Tov112D)

O=C1NC(Cc2ccc(O)cc2)C(=O)N2CCCC12 (centres undefined)
inactive: Potency (JEG-3) | Potency (OV90) | Potency (PA-1) | Potency (SKOV3) | Potency (Tov-21-G) | Potency (Tov112D)

COC(=O)C[C@@H]1C(C(=O)O)=CO[C@@H](O[C@@H]2O[C@H](CO)[C@@H](O)[C@H](O)[C@H]2O)/C1=C\COC(=O)/C=C\c1ccccc1
inactive: Potency (JEG-3) | Potency (OV90) | Potency (PA-1) | Potency (SKOV3) | Potency (Tov-21-G) | Potency (Tov112D)

C/C=C/C1=CC2=CC(=O)C(C)(O)C(OC(=O)c3c(C)cc(O)cc3O)C2CO1 (centres undefined)
inactive: Potency (JEG-3) | Potency (OV90) | Potency (PA-1) | Potency (SKOV3) | Potency (Tov-21-G) | Potency (Tov112D)

COc1ccc2c(c1O)OC[C@H]1c3ccc(O)cc3O[C@@H]21
inactive: Potency (JEG-3) | Potency (OV90) | Potency (PA-1) | Potency (SKOV3) | Potency (Tov-21-G) | Potency (Tov112D)

C[C@@H]1C[C@H](O[C@@H]2O[C@H](CO[C@@H]3OC[C@](O)(CO)[C@H]3O)[C@@H](O)[C@H](O)[C@H]2O)CC(C)(C)[C@H]1/C=C/[C@@H](C)O
inactive: Potency (JEG-3) | Potency (OV90) | Potency (PA-1) | Potency (SKOV3) | Potency (Tov-21-G) | Potency (Tov112D)

CC(=O)C1CCC2(C)C3=C(CCC12C)C1(C)CCC(=O)C(C)(C)C1CC3 (centres undefined)
inactive: Potency (JEG-3) | Potency (OV90) | Potency (PA-1) | Potency (SKOV3) | Potency (Tov-21-G) | Potency (Tov112D)
